The campaign covered roughly 53,000 sequences. About 3,700 (7%) were called active. This is one part of a sample in which actives are shown more often than they occur.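 How the source made its calls: active means gene knockdowns whose robust z-score for IL-1 alpha signal is at least 2 or at most -2, so actives lie on both sides; inactive means the rest.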
Assay: Components of the Cytosolic LPS Sensing Pathway: Gene Identification via Genome-wide siRNA Screen;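 further: robust z of the log signal after scaling to non-targeting control siRNA wells of the plate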
Settings: RAW264.7 macrophages, IL-1a HTRF, actives lie on both sides, screened at 100 nM (by protocol), cells primed 5 h with Pam3CSK4 first
How it was run: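 Read-out: IL-1a HTRF on supernatant, divided by plate negative-control median ×100, log-transformed and converted to robust z-score. Cells were RAW264.7 given 100 nM siRNA, Pam3CSK4-primed 5 hours, then LipidA-transfected 24 hour.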

z-score, inactive:
GAUCCUCACGAAAUAGGUATT against Olfr1372-ps1 0.737
GGAGGCAUACAUGACAAAATT against Cop1 0.953
GCUUCACAGAAGCUUUGUGTT against Ccl4 -0.156
GGAGUUUGGAAUAAAAAGGTT against Flt3 -0.173
GGUAUUGAGUGAUAACUACTT against Klhdc7a 1.29
CCUAAGAUGAUCGUAGGCUTT against Olfr1221 -0.643
GGCAUUGGAAGAUGCACAGTT against Scp2 0.431
GCUUCACCUGACAAUGACUTT against Tsc22d3 1.2
GGACUCAAAUGUGAUGCAUTT against Prkcq -0.718
GCCGAUUCUCAUAUUUGACTT against Exo1 -0.742
GGUUAAGAGCGUACGUUUUTT against Tmem204 1.46
GGGUUGUAUGGCUCAAAUATT against Olfr728 0.734
GCACAAACUUAUGCUCUUUTT against Klrc3 -1.76
GGCUCAUGGUUAUUGUAAUTT against Olfr1198 -0.385
GGCUGGUACUCCAUUUUAGTT against Neil2 0.0451
GGAGUAUUACCUGGUUAAGTT against Suv39h1 -1.18
GCCCAAUAAAAUUGAAGGGTT against Pmis2 -0.163
CCCUGUAAAGAUCGAGAAGTT against Zfp296 0.241
GGAAAUAAAACAGAUUUGGTT against Atpaf1 0.576
GGGUAUGAGCAUAAAAUAATT against Il16 -1.2
CCGGCUAAAUCACCGUGCUTT against Clpb -0.647
GCAAACUAUAGGUGCGUUGTT against Dscc1 0.885
CCUUACUCAAGAUCCUGCUTT against Olfr1243 -0.23
GGAGGUUGUGAUCUUGAAATT against Tbc1d23 -0.000244
GGCAUGUUUCUUGACUUAATT against Coil 0.122
GGUAAGAGGAUCCAAGGUGTT against Fam131a 0.0909
GUCCCACACUGAUAAGAUUTT against Lcorl -0.602
GCAAAUAGGGAGGUUCCUGTT against Ypel1 1.47
CCACUGGACAGGAACAAAGTT against Rims1 -1.2
GCUAGGUGCUGCUACGAAATT against Tex13c3 -0.0824
GGUCAUGCUGAUCAGCGACTT against Itfg2 -0.564
GGAUAUUUCAGUUGGCGGGTT against Lama2 -0.158
CGCAAGAUCCUCAAACGAGTT against Proc -0.358
GGAUAAGGACCUCUUCUCUTT against Ubl7 -1.41
GGAAAAAAGGAUUUCAAACTT against Rad9b 1.3
GGCUGAAUCGGCAUUUCCATT against Klhdc3 -0.184
GGACCUUCUUCAAGAAAGUTT against Olfr430 0.0987
GCUAGAAGCCUGACAUUUUTT against Tbca -0.538
GGAGGAAGAAACAACAAUGTT against Calhm5 0.76
GGCCCUCACAAUGAAUAUGTT against Efs -0.115
GGCUCAGGCAUUGUAACCATT against Dnm3 -0.177
GGUGCUUCACAGAAUGUGUTT against Olfr784 -1.8
GAUGGUCAUCCUUCCUUUATT against Olfr341 -0.737
GGCUCAAGCUAUGAAGAGATT against Gstm4 -0.195
GCUGUUCAAUUUGAUUACUTT against Dapp1 1.77
GGAACAUCUUUCUUCUCCATT against Abhd4 -0.869
GCUAUGACCGGAGGUUCUATT against Morn5 0.555
GGUGAAAACGUGGUUCCAGTT against Bsx -0.0072
GGACUUCUACCCAGCGAUATT against P3h4 -0.536
GGAACUCCUGACUCUCAGATT against Htra2 -1.19
CGAUUGACUUAAGAUUCAGTT against Hlf -0.612
CCAGCAGUAAACUGGAAAUTT against Arhgap25 -1.53
CCCGAAGAGCAAAAAAGAUTT against 1110004F10Rik -1.5
GGAUUUUGCUCAGACGACATT against Taf1a 0.291

z-score, active:
GGUAACCUGAUGGCUGAAATT against Zfp692 2.79
GGGCAUAUUUGGAAUCUGATT against Rtn4 2.51
GGAACGAGAAUCGGAGAUGTT against Mapk8ip3 2.92
GACUGAGCUUCUGUGAUGGTT against Olfr921 -2.5
GGUUUAUGGGACAGUUUUUTT against Plk2 5.58
GGAAAUAAUUCACUCACCATT against Eya1 -2.99
GGUGGAAUAUUUCAUGGACTT against Csnk2a1 3.43
CUUACCACCCUGAGUUUCATT against Olfr1066 -3.2
GGAGCAGAGAAACUUCUCGTT against Gigyf1 -2.09
GCUAGCCAGUGCAUUCACATT against Srp68 -2.96
GGCAGCAGCACUGAUUACUTT against Gjc2 -2.17
GGUCGUGUACAAGUACAUATT against Mrps24 2.24
GGCUGAACUGAUCCUGUACTT against Kcnh3 -2.22
GGAACAGAAAACCAUAUAATT against Snx29 -2.54
GGCAGACUGCUGACAUAUGTT against Cd37 -2.44
